Experiment in all cases: DAPPL (digital affinity profiling via proximity ligation, sequencing); 10 mM Tris-HCl pH 7.5, 50 mM NaCl, 1 mM DTT, 4% glycerol, room temperature, 30 min; GST-TFs on glutathione beads, 16-mer random dsDNA library, 0.1% formaldehyde crosslink after washing; high values mean tight binding
One experiment has as its target T1, FEV (Homo sapiens, UniProt Q99581 1-238).
T1 sequence: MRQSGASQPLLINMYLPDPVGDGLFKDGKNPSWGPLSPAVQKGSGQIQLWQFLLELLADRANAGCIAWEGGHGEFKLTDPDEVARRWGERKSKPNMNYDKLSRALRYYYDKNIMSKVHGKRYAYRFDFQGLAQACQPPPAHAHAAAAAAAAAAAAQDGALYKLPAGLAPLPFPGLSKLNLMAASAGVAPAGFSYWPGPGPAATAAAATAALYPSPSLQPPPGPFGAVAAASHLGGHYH
To be noted: protein: recombinant; tags: N-terminal GST; dsDNA, one strand shown. In short, it runs like this: (§1)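 Human transcription factors carrying a GST fusion were produced in yeast, bound to glutathione beads, tagged with DNA barcodes and pooled together with a tag-only sample. Each pool was held with 200 nmole of a random double-stranded 16-mer DNA library in Tris/NaCl/DTT/glycerol buffer for 30 min at room temperature, then washed, crosslinked in 0.1% formaldehyde, proximity-ligated with BsaI/T4 ligase (1 h, 37 °C), PCR-amplified and sequenced on an Illumina NextSeq500. Binding signal is the read frequency of each hexamer for a given factor divided by its frequency in the tag-only sample.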

For the next experiment, the target named is ETV5 (Homo sapiens, UniProt P41161 1-510). The conditions noted are these: protein: recombinant; tags: N-terminal GST; dsDNA, one strand shown. The method, boiled down:
as §1

The target in the next experiment is HSF1 (Homo sapiens, UniProt Q00613 1-529). The conditions noted are these: protein: recombinant; tags: N-terminal GST; chain copies: 3; dsDNA, one strand shown. In short, it runs like this:
as §1

For the next experiment, the target named is T2, SPIC (Homo sapiens, UniProt Q8N5J4 1-248).
T2 sequence: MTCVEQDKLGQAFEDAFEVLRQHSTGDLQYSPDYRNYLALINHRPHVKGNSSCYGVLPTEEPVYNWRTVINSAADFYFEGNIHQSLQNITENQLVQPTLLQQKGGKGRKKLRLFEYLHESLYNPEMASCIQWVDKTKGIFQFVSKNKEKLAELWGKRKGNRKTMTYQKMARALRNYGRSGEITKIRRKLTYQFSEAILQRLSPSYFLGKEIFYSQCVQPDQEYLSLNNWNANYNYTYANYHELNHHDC
The conditions noted are these: protein: recombinant; tags: N-terminal GST; dsDNA, one strand shown. In short, it runs like this:
as §1

Another experiment addresses ELF4 (Homo sapiens, UniProt Q99607 1-663). The conditions noted are these: protein: recombinant; tags: N-terminal GST; dsDNA, one strand shown. In short, it runs like this:
as §1

Another experiment addresses T3, ELK4 (Homo sapiens, UniProt P28324-2 1-405).
T3 sequence: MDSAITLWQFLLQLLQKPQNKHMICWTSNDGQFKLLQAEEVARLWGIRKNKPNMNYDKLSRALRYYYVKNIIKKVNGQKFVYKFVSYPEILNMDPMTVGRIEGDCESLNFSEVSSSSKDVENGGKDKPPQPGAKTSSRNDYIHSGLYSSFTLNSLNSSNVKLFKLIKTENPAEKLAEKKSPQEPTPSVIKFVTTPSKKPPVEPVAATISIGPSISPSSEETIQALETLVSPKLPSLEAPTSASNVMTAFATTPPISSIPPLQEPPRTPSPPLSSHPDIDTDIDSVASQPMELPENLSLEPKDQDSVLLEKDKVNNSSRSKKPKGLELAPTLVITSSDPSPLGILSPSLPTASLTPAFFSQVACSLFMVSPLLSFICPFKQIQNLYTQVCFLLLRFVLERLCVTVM
The conditions noted are these: protein: recombinant; tags: N-terminal GST; dsDNA, one strand shown. In short, it runs like this:
as §1

The target in a further experiment is T4, ETV2 (Homo sapiens, UniProt O00321 1-342).
T4 sequence: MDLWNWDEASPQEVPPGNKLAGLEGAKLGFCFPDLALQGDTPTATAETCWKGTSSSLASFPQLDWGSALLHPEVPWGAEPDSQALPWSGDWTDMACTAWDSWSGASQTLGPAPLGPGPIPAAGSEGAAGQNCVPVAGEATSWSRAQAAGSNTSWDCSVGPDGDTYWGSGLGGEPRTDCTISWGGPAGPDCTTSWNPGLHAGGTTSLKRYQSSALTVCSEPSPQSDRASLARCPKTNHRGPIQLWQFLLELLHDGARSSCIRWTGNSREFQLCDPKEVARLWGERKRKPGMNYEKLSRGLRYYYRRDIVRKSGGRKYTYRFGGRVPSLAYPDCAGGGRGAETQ
To be noted: protein: recombinant; tags: N-terminal GST; dsDNA, one strand shown. The method, boiled down: as §1

For another experiment, the target named is T5, ELF3 (Homo sapiens, UniProt P78545 1-371).
T5 sequence: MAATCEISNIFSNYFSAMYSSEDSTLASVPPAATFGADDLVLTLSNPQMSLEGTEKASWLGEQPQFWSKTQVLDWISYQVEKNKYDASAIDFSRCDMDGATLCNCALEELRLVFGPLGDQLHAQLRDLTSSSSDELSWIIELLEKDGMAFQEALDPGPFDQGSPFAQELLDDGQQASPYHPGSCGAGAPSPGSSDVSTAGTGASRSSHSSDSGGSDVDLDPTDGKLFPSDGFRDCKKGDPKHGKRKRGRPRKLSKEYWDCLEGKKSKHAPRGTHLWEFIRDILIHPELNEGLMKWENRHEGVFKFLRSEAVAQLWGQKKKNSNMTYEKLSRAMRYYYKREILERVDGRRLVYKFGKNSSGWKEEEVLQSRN
To be noted: protein: recombinant; tags: N-terminal GST; dsDNA, one strand shown. In short, it runs like this:
as §1

A further experiment concerns the target CRX (Homo sapiens, UniProt O43186 1-299). To be noted: protein: recombinant; tags: N-terminal GST; dsDNA, one strand shown. The method, boiled down:
as §1

The target of the next experiment is ETV1 (Homo sapiens, UniProt P50549 1-477). The conditions noted are these: protein: recombinant; tags: N-terminal GST; dsDNA, one strand shown. The method, boiled down: as §1
The target in another experiment is T6, ERF (Homo sapiens, UniProt P50548 1-548).
T6 sequence: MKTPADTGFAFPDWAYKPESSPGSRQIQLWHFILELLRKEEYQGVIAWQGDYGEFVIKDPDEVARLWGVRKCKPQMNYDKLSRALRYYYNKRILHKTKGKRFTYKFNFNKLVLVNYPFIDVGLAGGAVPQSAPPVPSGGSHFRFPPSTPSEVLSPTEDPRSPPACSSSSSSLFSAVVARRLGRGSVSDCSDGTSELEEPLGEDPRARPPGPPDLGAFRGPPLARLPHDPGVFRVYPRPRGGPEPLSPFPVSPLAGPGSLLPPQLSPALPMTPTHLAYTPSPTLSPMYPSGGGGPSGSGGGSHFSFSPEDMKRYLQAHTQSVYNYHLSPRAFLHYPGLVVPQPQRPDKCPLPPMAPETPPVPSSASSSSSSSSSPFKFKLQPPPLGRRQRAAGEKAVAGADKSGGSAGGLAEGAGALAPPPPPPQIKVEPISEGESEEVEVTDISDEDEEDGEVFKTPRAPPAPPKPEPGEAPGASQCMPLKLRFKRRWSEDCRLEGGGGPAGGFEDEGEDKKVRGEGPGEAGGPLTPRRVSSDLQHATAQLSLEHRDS
To be noted: protein: recombinant; tags: N-terminal GST; dsDNA, one strand shown. The method, boiled down: as §1

The target of another experiment is T7, ETV3L (Homo sapiens, UniProt Q6ZN32 1-361).
T7 sequence: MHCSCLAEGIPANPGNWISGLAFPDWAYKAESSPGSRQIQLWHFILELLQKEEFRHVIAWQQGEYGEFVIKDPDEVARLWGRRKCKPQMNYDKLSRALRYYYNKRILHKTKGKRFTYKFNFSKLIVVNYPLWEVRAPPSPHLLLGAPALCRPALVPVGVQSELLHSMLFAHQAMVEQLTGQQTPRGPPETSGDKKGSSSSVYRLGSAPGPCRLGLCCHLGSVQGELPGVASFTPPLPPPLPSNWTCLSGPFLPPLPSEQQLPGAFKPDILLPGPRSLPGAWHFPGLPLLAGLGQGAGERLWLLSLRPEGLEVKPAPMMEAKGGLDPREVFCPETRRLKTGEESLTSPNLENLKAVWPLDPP
To be noted: protein: recombinant; tags: N-terminal GST; dsDNA, one strand shown. In short, it runs like this:
as §1

The target of a further experiment is T8, ETS2 (Homo sapiens, UniProt P15036 1-469).
T8 sequence: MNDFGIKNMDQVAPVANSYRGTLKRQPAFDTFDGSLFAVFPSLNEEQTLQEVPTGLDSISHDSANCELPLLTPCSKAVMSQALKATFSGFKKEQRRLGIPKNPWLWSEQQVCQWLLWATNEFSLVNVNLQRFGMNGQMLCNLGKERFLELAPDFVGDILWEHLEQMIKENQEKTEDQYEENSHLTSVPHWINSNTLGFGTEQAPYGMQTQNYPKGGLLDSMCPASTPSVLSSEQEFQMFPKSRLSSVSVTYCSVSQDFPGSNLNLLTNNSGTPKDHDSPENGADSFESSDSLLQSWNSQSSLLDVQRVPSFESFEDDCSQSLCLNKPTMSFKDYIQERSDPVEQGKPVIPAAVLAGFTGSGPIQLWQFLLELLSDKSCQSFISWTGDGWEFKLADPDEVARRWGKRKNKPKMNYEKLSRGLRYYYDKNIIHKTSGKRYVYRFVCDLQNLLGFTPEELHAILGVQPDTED
The conditions noted are these: protein: recombinant; tags: N-terminal GST; dsDNA, one strand shown. The method, boiled down:
as §1

Another experiment addresses T9, SPDEF (Homo sapiens, UniProt O95238 1-335).
T9 sequence: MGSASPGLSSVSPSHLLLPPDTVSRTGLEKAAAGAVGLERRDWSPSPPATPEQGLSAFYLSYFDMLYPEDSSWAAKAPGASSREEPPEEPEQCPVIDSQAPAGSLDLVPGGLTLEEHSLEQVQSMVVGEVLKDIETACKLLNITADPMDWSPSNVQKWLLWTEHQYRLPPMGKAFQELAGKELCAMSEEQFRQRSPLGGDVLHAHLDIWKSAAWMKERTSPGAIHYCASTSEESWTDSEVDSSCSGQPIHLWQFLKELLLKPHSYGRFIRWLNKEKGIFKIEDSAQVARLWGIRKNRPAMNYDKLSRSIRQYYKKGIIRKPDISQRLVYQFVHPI
To be noted: protein: recombinant; tags: N-terminal GST; dsDNA, one strand shown. The method, boiled down:
as §1

For another experiment, the target named is T10, ETV7 (Homo sapiens, UniProt Q9Y603 1-341).
T10 sequence: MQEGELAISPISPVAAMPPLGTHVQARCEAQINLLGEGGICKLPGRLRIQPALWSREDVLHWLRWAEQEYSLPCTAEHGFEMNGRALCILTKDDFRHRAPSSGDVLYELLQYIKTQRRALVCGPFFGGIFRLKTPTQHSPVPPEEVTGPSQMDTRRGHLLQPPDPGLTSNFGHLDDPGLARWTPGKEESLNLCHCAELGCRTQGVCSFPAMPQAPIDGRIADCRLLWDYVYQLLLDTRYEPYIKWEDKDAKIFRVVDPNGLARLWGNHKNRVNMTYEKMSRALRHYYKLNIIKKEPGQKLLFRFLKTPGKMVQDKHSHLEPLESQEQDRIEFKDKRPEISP
The conditions noted are these: protein: recombinant; tags: N-terminal GST; dsDNA, one strand shown. In short, it runs like this: as §1

The next experiment has as its target T11, ELF5 (Homo sapiens, UniProt Q9UKW6-2 1-255).
T11 sequence: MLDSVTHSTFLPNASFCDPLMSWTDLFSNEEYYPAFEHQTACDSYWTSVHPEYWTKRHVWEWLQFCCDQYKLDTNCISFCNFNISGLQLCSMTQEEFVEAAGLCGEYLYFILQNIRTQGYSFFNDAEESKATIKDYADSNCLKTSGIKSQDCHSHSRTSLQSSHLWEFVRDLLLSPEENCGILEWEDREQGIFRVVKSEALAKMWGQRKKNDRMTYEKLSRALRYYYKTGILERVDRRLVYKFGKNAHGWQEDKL
The conditions noted are these: protein: recombinant; tags: N-terminal GST; dsDNA, one strand shown. In short, it runs like this:
as §1

Another experiment addresses T12, ETV3 (Homo sapiens, UniProt P41162-2 1-143).
T12 sequence: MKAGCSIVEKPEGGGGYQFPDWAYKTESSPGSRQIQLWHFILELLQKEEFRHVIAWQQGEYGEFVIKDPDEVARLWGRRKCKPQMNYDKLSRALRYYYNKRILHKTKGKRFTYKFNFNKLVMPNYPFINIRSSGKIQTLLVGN
The conditions noted are these: protein: recombinant; tags: N-terminal GST; dsDNA, one strand shown. The method, boiled down:
as §1

The target of the next experiment is ETV6 (Homo sapiens, UniProt P41212 1-452). The conditions noted are these: protein: recombinant; tags: N-terminal GST; dsDNA, one strand shown. The method, boiled down: as §1
ETV6, sequence (P41212 whole entry): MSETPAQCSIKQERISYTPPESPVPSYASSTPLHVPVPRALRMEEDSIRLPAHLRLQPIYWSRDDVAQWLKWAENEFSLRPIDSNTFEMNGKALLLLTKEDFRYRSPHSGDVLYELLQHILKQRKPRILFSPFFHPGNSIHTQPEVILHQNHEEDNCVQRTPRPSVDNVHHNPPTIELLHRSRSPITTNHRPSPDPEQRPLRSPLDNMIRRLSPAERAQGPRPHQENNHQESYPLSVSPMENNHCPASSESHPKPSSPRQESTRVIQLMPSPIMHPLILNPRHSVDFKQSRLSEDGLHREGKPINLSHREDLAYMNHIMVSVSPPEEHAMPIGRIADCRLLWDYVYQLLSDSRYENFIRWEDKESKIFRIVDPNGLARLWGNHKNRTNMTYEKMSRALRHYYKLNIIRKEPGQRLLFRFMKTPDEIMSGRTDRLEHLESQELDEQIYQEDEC

ELF4, sequence (Q99607 whole entry): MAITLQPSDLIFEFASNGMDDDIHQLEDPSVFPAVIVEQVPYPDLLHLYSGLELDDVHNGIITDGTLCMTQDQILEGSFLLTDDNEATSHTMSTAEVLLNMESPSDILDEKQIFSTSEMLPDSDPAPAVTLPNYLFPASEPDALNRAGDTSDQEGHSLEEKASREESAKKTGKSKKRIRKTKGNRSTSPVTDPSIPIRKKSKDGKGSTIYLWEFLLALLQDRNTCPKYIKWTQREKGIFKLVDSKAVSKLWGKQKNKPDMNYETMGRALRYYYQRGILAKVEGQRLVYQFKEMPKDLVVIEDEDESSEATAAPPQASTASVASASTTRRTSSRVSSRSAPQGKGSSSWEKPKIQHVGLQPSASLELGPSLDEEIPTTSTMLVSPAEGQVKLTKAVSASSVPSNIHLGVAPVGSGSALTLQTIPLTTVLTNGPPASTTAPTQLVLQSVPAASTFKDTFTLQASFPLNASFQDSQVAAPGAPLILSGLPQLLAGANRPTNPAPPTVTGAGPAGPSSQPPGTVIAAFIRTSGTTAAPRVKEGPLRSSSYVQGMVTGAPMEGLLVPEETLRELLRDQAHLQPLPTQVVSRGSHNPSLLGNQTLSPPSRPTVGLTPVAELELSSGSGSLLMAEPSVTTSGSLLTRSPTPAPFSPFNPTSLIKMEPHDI
CRX, sequence (O43186 whole entry): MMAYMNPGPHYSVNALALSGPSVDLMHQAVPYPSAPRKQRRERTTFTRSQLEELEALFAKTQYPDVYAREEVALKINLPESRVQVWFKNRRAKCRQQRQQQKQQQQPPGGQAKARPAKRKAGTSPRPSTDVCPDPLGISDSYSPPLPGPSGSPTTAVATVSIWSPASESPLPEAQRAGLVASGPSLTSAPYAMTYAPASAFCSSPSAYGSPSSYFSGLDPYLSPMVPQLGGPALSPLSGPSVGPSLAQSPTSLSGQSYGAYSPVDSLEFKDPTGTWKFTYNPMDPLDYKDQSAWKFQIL
ETV5, sequence (P41161 whole entry): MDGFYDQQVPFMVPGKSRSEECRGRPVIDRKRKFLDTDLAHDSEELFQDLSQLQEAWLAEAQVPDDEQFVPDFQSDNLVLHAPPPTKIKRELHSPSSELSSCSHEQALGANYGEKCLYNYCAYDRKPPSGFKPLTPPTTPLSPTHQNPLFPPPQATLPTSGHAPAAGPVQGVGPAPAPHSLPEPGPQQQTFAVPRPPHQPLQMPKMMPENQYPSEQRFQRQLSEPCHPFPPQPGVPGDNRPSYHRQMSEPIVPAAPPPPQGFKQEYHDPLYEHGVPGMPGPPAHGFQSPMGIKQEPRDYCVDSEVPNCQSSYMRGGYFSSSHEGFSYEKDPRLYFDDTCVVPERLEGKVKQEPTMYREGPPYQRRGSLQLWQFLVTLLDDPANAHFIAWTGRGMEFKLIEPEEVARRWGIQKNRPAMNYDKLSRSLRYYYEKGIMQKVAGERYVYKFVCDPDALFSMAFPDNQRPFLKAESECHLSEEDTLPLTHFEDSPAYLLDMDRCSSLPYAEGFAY
ETV1, sequence (P50549 whole entry): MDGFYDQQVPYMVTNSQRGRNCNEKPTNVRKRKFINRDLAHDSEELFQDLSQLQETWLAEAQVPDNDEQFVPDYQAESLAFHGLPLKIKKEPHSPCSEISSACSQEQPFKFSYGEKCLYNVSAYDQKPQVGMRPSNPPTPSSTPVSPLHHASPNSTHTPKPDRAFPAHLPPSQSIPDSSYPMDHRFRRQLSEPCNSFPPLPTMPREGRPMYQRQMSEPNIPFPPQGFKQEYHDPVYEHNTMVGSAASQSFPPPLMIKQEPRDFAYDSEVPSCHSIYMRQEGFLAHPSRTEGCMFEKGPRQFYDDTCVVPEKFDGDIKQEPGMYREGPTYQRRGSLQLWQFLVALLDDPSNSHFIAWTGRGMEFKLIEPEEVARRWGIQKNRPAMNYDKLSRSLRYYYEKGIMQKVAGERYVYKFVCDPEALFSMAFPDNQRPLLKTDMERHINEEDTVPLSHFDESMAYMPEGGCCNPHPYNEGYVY
HSF1, sequence (Q00613 whole entry): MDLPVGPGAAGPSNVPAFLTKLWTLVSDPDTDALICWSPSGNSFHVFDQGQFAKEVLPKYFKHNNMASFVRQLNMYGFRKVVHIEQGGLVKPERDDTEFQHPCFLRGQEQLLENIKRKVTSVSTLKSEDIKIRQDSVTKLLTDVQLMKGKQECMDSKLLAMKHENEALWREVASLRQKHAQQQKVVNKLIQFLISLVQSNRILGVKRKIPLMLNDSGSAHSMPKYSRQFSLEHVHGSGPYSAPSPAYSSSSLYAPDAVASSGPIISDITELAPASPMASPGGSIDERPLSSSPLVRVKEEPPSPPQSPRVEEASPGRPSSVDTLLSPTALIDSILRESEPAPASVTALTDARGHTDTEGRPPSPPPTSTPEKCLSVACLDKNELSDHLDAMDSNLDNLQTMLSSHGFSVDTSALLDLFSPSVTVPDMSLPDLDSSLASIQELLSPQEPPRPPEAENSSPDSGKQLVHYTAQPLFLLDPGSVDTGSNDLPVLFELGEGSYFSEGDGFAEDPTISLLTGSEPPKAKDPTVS

Turning to TACTTC, the binding signal was 4.27 fold enrichment (6-mer frequency, TF over GST control) in the experiment with FEV; 3.65 fold enrichment (6-mer frequency, TF over GST control) with ETV5; 1.43 fold enrichment (6-mer frequency, TF over GST control) in the experiment with HSF1; 3.27 fold enrichment (6-mer frequency, TF over GST control) with SPIC; 3.17 fold enrichment (6-mer frequency, TF over GST control) with ELF4; 3.03 fold enrichment (6-mer frequency, TF over GST control) in the experiment with ELK4. Besides, the binding signal was 3.6 fold enrichment (6-mer frequency, TF over GST control) with ETV2; 3.4 fold enrichment (6-mer frequency, TF over GST control) in the experiment with ELF3; 1.48 fold enrichment (6-mer frequency, TF over GST control) in the experiment with CRX; 3.6 fold enrichment (6-mer frequency, TF over GST control) with ETV1; 3.18 fold enrichment (6-mer frequency, TF over GST control) with ERF; 3.22 fold enrichment (6-mer frequency, TF over GST control) in the experiment with ETV3L. For the same sequence, the binding signal in the experiment with ETS2 is 3.64 fold enrichment (6-mer frequency, TF over GST control); with SPDEF, 4.31 fold enrichment (6-mer frequency, TF over GST control); with ETV7 it was 3.62 fold enrichment (6-mer frequency, TF over GST control); with ELF5, 4.77 fold enrichment (6-mer frequency, TF over GST control); with ETV3, 3.67 fold enrichment (6-mer frequency, TF over GST control); in the experiment with ETV6, 4.67 fold enrichment (6-mer frequency, TF over GST control).

The values above are taken from article PMC7862700, “An all-to-all approach to the identification of sequence-specific readers for epigenetic DNA modifications on cytosine”.
